HT1080 IDH1KD tx: HT-1080 IDH1 knockdown cell toxicity (counter line). HT-1080 IDH1 knockdown viability, ATP luminescence, 48 h. Potency, µM (titrated, usually from 46.1 µM), without a hit: at the highest dose activity, negative = toxicity, hits mostly cytotoxic. 360,000 compounds, 2% hits;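 further: potency means the concentration at half of the fitted maximal effect; 0% = DMSO wells and -100% = cell-free medium wells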
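After a 2 h attachment period, IDH1KD HT-1080 cells took pin-transferred compound for 48 h at 37 °C; ATP-based luminescence after 10 min room-temperature reagent incubation reported viability.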
DT40 TDP1 CPT: growth inhibition of DT40 Tdp1-/-;hTDP1 cells with camptothecin (screen for TDP1 inhibitors). chicken DT40 Tdp1-/-;hTDP1 cells + 20 nM CPT, ATP luminescence, 48 h. Potency, µM (titrated, usually from 46.2 µM), for the others: at the top dose activity change, negative = growth inhibition, most hits filed as inhibitors. 420,000 compounds, 12% hits. AID 686979; further: potency means the concentration at half of the fitted maximal effect; nearly all actives have a fitted effect of over 55% in size
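Cell growth measured by CellTiter-Glo luminescence after a minimum 48 h, 37 C compound exposure with 20 nM CPT in Tdp1-knockout DT40 cells stably expressing hTDP1, seeded 400/well; qHTS titration format.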
HT1080NT lethal: kills 2HG-producing HT-1080-NT fibrosarcoma cells; HT-1080-NT fibrosarcoma viability, CellTiter-Glo ATP luminescence, 48 h; Potency, µM (top dose mostly 46.1 µM), for inactives: at the top dose activity, negative = less viability, actives largely listed as cytotoxic; 360,000 compounds, 1.6% hits;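 further: NT is the 2HG producing partner of a matched IDH1 knockdown line; potency means the concentration at half of the fitted maximal effect; 0% = DMSO-treated cells and -100% = media-only wells without cells; nearly all actives have a fitted effect of over 55% in size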
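HT-1080-NT fibrosarcoma cells (2HG-overproducing), 750 cells/well in RPMI with 5% FBS, dosed after 2 h and incubated 48 h at 37C. CellTiter-Glo luminescence normalized to DMSO and no-cell wells; concentration-response curves fitted and classed.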
uPA surface inh: blocks generation of uPA at the cell surface. cell surface uPA generation assay, qHTS. Potency, µM (doses to about 38.3 µM), without a hit: top-dose activity change, negative = inhibition, most hits filed as inhibitors. 330,000 compounds, 0.31% hits. AID 540303; active means well fitted inhibition curve with a large enough effect; inconclusive means small, poorly fitted or top-dose-only effect; inactive means no such curve, though single readings can be large or run the other way; tested in mouse RAW 264.7 cells; further: potency means the concentration at half of the fitted maximal effect; nearly all actives have a fitted effect of over 55% in size
DT40 TDP1 no CPT: qHTS for Inhibitors of human tyrosyl-DNA phosphodiesterase 1 (TDP1): qHTS in cells in absence of CPT. Potency, µM (doses to about 46.2 µM), inactives show at the highest dose activity change, negative = growth inhibition, usual class: inhibitors. 420,000 compounds, 15% hits. DT40 Tdp1-/- hTDP1 cells, no CPT, ATP luminescence, 48 h; further: potency means the concentration at half of the fitted maximal effect; nearly all actives have a fitted effect of over 55% in size
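Seeded 400 DT40-hTDP1 cells/well (vehicle DMSO, no 20 nM CPT); pinned compounds; ≥48 hr at 37 °C; CellTiter-Glo luminescence as viability measure.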
IL-1B inflam inh: inflammasome signaling inhibition, IL-1 beta readout. THP-1 LPS/ATP IL-1B secretion, AlphaLISA, 16 h; stronger effect = lower value. 360,000 compounds, 4.7% hits. AID 743279. activity change, % at 57.5 µM; in the data active means activity change below about -50%; inconclusive means mostly about -30% to -49%
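THP-1 cells pretreated 1 hr with compounds (up to 57.5 uM final), then stimulated with LPS (250 ng/mL final) plus ATP (1.25 mM final); secreted IL-1B measured by AlphaLISA after 16 hr, decreased signal indicating inhibition.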
Active calls of the source: *; ? = inconclusive; · = not tested or not shown; ! = not confirmed by another sample; [ ] = another dose, or the depositor's remark. An excerpt weighted towards active compounds, which were near 19% of everything screened. Unless noted, the call rests on the fitted dose curve; in most records, active means well fitted curve in the direction sought with a large enough effect; inconclusive means small, poorly fitted or top-dose-only effect, or another doubt; inactive means no such curve, though single readings can be large; an effect the other way counts as inactive or inconclusive. Unless noted, on the % scale 0 is the no-effect control and ±100 the full control effect.

SMILES	HT1080 IDH1KD tx	DT40 TDP1 CPT	HT1080NT lethal	uPA surface inh	DT40 TDP1 no CPT	IL-1B inflam inh
CCOC(=O)c1ccc(OCC2NCCc3cc(OC)c(OC)cc32)cc1 (centres undefined)	-1%	?	8%	-14%	?	?
Cc1cccc(-c2nnc(SCc3ccc(C#N)cc3)n2Cc2ccco2)c1	?	?	-26%	·	23µM*	-11
COc1ccccc1N1CCN(C(CNC(=O)C(=O)NCCCN(C)C)c2cccnc2)CC1 (centres undefined)	·	-11%	·	·	-6%	·
CC(C)(C)NCc1cc(Cl)ccc1OCc1cccs1	-16%	15µM*	-13%	-4%	?	0
O=C(Nc1nnc(-c2ccccc2)s1)C1CCCN(C(=O)c2ccoc2)C1 (centres undefined)	·	?	·	·	-25%	·
CC(C)NC(=S)N/N=C/c1cc(Br)ccc1O	?	4.6µM*	?	-8%	4.6µM*	32
CCN(CC)C(=O)c1ccc2nc(-c3ccccc3)c(-c3ccccc3)nc2c1	9%	?	5%	5%	21µM*	-3
COc1ccc2cc(CN(Cc3cccnc3)Cc3nnnn3Cc3ccccc3)c(=O)[nH]c2c1	-4%	?	3%	-2%	?	-10
CCOC(=O)N1CCN(C(=O)c2ccc3c(=O)n(Cc4ccc(OC)cc4)c(=S)[nH]c3c2)CC1	-8%	?	-11%	-1%	?	-8
O=C(CN1CCCC1)OCCCc1ccccc1	16%	-7%	29%	1%	-18%	0
Cc1ccc(NC(=O)C2CCCN2S(=O)(=O)c2ccc3nc(-c4ccccc4)[nH]c3c2)cc1F (centres undefined)	·	18µM*	·	·	10µM*	·
COc1ccccc1CCNC(=O)c1c(N)[nH]c(C(=O)c2ccccc2)c1-c1ccc(Br)cc1	5%	?	23%	·	?	6
O=C(CNc1cccc(S(=O)(=O)N2CCCC2)c1)Nc1cccc(C(F)(F)F)c1	-22%	10µM*	-3%	1%	12µM*	0
COc1ccccc1-c1ccc2c(c1)C(C)(Cc1ccc(Cl)cc1)C(=O)N2 (centres undefined)	10%	2%	13%	·	0%	7
O=S(=O)(c1ccc2[nH]c3c(c2c1)CCCCC3)N1CCN(c2cccc(Cl)c2)CC1	·	18µM*	·	·	12µM*	·
CN1CCc2nc(SCc3ccc(Cl)cc3)c(C#N)c(-c3cccs3)c2C1	?	16µM*	-10%	·	?	-12
CCOC(=O)C1(Cc2ccccc2C)CCCN(C(=O)c2cc(CC)nn2C)C1 (centres undefined)	-4%	?	-1%	-39%	?	49
O=C(O)c1cc(N2C(=O)C3C4C=CC(C4)C3C2=O)ccc1N1CCOCC1 (centres undefined)	4%	14%	0%	-2%	10%	17
COc1cc(-n2c(=O)c3ccccc3n(Cc3cccc(F)c3)c2=O)cc(OC)c1OC	-2%	-3%	2%	2%	1%	?
O=CNc1cc(-c2cccc(O)c2)cn2c(-c3ccc(F)cc3)cnc12	?	18µM*	?	·	21µM*	-6
CCOc1ccc(NC(=O)c2ccc(CN3C(=O)C(C)=C(c4ccc(C)cc4)S3(=O)=O)cc2)cc1	·	-10%	·	·	?	·
CCc1nc2ccc(C(=O)NCc3ccc4c(c3)OCO4)cn2c1N(C)Cc1cccs1	-29%	?	-18%	·	16µM*	?
Cn1cccc1-c1cc2n(n1)CCC(=O)N2CC(=O)Nc1ccc(F)cc1Cl	·	-9%	·	·	0%	·
COc1cc(NC(=O)c2ccco2)c(OC)cc1NC(=O)c1cc(OC)c(OC)c(OC)c1	-1%	?	5%	6%	21µM*	-5
OC[C@H]1O[C@@H](c2nc(-c3ccccc3Br)no2)[C@H](O)[C@@H](O)[C@H]1O	14%	-10%	25%	·	2%	20
CC(=O)c1ccc(N2CCN(c3ccc4cc(S(=O)(=O)N5CCC(C)CC5)ccc4n3)CC2)cc1	8%	?	5%	-2%	7.3µM*!	14
Cc1csc(NC(=O)C2(C)CCN2C(=O)C(C)C)c1C#N (centres undefined)	1%	8.2µM*	1%	·	8.2µM*	50

Screens (PubChem BioAssay)
